Results from PubChem BioAssay (EPA / NIEHS).
“And” between values parts separate entries of the source, which are not always exact repeats. Equal values may be shown once. Results filed as inconclusive are left out. A structure can be active in one record and inactive in another. The source made the active and inactive calls. How the source made its calls, unless noted: active means hit-call score of the fitted dose curve at least 0.9, where 1 is the maximum; inactive means score below 0.9.

Key:
[1] = target: human RAR-related Orphan Receptor gamma (RORg), RORC (gene 6097) (UniProt P51449); experiment: ATG_RORg_TRANS: Attagene TRANS-FACTORIAL HepG2 Assay for human RAR-related Orphan Receptor gamma (RORg) (AID 2283011; active means hit-call score of the fitted dose curve at least 0.9, where 1 is the maximum;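 on AC50: potency for induction of reporter transcripts above DMSO so activators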)
Chain of human RAR-related Orphan Receptor gamma (RORg), RORC (gene 6097) (P51449 whole entry, looked up, the tested form may be a part): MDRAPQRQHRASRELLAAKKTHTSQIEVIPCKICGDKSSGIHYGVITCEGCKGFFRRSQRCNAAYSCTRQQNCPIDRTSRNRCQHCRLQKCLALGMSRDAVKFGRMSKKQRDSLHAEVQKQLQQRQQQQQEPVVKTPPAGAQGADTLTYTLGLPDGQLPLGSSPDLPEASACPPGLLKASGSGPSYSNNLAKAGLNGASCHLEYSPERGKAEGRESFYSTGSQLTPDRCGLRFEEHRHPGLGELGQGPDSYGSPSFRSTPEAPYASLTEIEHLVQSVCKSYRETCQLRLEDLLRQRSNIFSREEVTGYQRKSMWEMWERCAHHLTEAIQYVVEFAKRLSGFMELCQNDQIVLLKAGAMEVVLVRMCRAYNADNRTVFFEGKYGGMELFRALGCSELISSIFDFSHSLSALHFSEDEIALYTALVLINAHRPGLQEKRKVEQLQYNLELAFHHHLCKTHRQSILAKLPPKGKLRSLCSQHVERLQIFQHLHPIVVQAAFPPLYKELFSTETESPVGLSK
Summary of the method: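 Transient MRTU transfection of HepG2 (TRANS format, exogenous NR-Gal4 chimera). 24 h dosing. Total RNA → oligo(dT) RT → PCR → 6-FAM labelling → HpaI cut → CE. Gain vs DMSO.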

[2] = target: human Retinoid X Receptor beta (RXRb), RXRB (gene 6257) (UniProt P28702); experiment: ATG_RXRb_TRANS: Attagene TRANS-FACTORIAL HepG2 Assay for human Retinoid X Receptor beta (RXRb) (AID 2283013; active means hit-call score of the fitted dose curve at least 0.9, where 1 is the maximum)
Chain of human Retinoid X Receptor beta (RXRb), RXRB (gene 6257) (P28702 whole entry, looked up, the tested form may be a part): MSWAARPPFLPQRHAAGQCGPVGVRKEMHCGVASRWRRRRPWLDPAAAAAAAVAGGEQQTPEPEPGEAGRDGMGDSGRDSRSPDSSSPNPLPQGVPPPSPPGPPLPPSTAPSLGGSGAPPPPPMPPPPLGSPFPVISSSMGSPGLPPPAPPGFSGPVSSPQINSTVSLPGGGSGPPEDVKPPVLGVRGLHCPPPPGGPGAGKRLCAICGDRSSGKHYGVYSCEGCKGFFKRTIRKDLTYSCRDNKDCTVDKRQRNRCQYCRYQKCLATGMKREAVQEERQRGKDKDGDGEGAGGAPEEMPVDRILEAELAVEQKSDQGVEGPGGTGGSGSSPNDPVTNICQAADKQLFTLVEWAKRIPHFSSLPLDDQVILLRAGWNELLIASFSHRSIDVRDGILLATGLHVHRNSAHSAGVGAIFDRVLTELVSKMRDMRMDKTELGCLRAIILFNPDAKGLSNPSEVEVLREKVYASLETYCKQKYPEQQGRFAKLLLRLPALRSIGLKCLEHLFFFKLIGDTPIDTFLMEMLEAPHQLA
Summary of the method: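 After a 24 h incubation with test chemical, transfected HepG2 cells carrying NR-Gal4 fusions and GAL4-UAS reporter transcription units yield RNA whose reporter cDNA is FAM-labelled, HpaI-cut and sized by capillary electrophoresis; increases over DMSO are scored.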

[3] = read-out: E-selectin (Homo sapiens) (UniProt P16581); experiment: BSK_3C_Eselectin: BioMAP Diversity Plus: 3C Assay for Eselectin Biomarker Activity (AID 2283015); conditions: primary human endothelial cells (HUVEC); actives raise or lower the signal
Summary of the method: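 HUVEC, 3C stimulation; compound exposure 24 h; E-selectin by ELISA; gain- or loss-of-signal fitted bidirectionally vs DMSO baseline.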

[4] = read-out: Interleukin-1 alpha (IL1a), IL1A (gene 3552); experiment: BSK_BE3C_IL1a: BioMAP Diversity Plus: BE3C Assay for Interleukin-1 alpha (IL1a) Biomarker Activity (AID 2283016); conditions: primary human bronchial epithelial cells; actives raise or lower the signal
Summary of the method: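 Measured in human lung primary bronchial epithelial cells: IL-1a by ELISA at 24 h after dosing, with bidirectional fitting against DMSO.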

[5] = read-out: Monocyte Chemoattractant Protein-1 (MCP1), CCL2 (gene 6347); experiment: BSK_3C_MCP1: BioMAP Diversity Plus: 3C Assay for Monocyte Chemoattractant Protein-1 (MCP1) Biomarker Activity (AID 2283017); conditions: primary human endothelial cells (HUVEC); actives raise or lower the signal
Summary of the method: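 HUVEC, 3C system; 24 h chemical exposure; MCP-1 by ELISA; bidirectional curve fit vs DMSO baseline.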

[6] = read-out: Monocyte Chemoattractant Protein-1 (MCP1), CCL2 (gene 6347); experiment: BSK_4H_MCP1: BioMAP Diversity Plus: 4H Assay for Monocyte Chemoattractant Protein-1 (MCP1) Biomarker Activity (AID 2283018); conditions: primary human endothelial cells (HUVEC); actives raise or lower the signal
Summary of the method: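 Primary human umbilical vein endothelium is exposed to chemical for 24 h before MCP-1 is assayed by ELISA. Concentration-response fitted bidirectionally relative to DMSO.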

[7] = read-out: Human Leukocyte Antigen - DR isotype (HLADR), HLA-DRA (gene 3122); experiment: BSK_3C_HLADR: BioMAP Diversity Plus: 3C Assay for Human Leukocyte Antigen - DR isotype (HLADR) Biomarker Activity (AID 2283019); conditions: primary human endothelial cells (HUVEC); actives raise or lower the signal
Summary of the method: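 HUVEC, 3C stimulation, 24 h post-dose; HLA-DR by ELISA; bidirectional curve fit vs DMSO baseline; gain or loss of signal scored.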

[8] = read-out: Interleukin-8 (IL8), CXCL8 (gene 3576); experiment: BSK_3C_IL8: BioMAP Diversity Plus: 3C Assay for Interleukin-8 (IL8) Biomarker Activity (AID 2283020); conditions: primary human endothelial cells (HUVEC); actives raise or lower the signal
Summary of the method: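 Using DMSO-treated wells as the baseline, bidirectional curve fitting was applied to ELISA-measured IL-8 from human umbilical vein endothelial cultures sampled 24 h after compound addition.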

[9] = read-out: Monokine induced gamma interferon (MIG), CXCL9 (gene 4283); experiment: BSK_3C_MIG: BioMAP Diversity Plus: 3C Assay for Monokine induced gamma interferon (MIG) Biomarker Activity (AID 2283021); conditions: primary human endothelial cells (HUVEC); actives raise or lower the signal
Summary of the method: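 ELISA-measured MIG in dosed HUVEC 3C cultures at 24 h, analysed by bidirectional fitting with DMSO defining baseline activity.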

[10] = target: human Vitamin D Receptor (VDR), VDR (gene 7421) (UniProt P11473); experiment: ATG_VDR_TRANS: Attagene TRANS-FACTORIAL HepG2 Assay for human Vitamin D Receptor (VDR) (AID 2283022; active means hit-call score of the fitted dose curve at least 0.9, where 1 is the maximum)
Chain of human Vitamin D Receptor (VDR), VDR (gene 7421) (P11473 whole entry, looked up, the tested form may be a part): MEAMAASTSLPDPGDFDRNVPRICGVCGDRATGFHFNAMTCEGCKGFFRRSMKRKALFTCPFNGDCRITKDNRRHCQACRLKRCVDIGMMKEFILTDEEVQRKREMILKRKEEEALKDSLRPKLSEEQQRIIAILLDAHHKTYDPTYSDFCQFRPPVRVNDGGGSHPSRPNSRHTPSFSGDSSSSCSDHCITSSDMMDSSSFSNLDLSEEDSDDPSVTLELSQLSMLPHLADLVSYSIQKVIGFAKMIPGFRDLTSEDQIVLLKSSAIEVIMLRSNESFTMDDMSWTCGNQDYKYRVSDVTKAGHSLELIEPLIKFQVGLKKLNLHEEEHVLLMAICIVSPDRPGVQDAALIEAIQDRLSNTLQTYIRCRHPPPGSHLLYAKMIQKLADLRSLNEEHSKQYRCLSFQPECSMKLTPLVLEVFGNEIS
Summary of the method: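 RT-PCR/capillary electrophoresis read-out of reporter mRNA induction in transiently transfected HepG2; 24 h dosing; chimeric NR-Gal4 (TRANS format); gain-of-signal fit against DMSO baseline.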

[11] = BSK_3C_SRB: Viability Assessment in the BioMAP Diversity Plus: 3C Assay (AID 2283023); conditions: primary human endothelial cells (HUVEC);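 further: cells read 24 h after compound dosing; fitted both ways against DMSO so a hit may be signal rise or drop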
Summary of the method: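 HUVEC, 24 h post-dose; 10% TCA fix, 0.1% SRB stain, A560 nm. Bidirectional curve fit vs DMSO negative control.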

[12] = BSK_3C_Vis: BioMAP Diversity Plus: 3C Assay for Morphology Visualization (AID 2283025); conditions: primary human endothelial cells (HUVEC);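 further: fitted both ways so gain or loss versus DMSO counts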;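 on AC50: light microscopy image of cell morphology used as background control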
Summary of the method: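 Light-microscopy morphology readout, 24 h exposure, human primary umbilical vein endothelium; analysed relative to DMSO with bidirectional fitting.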

[13] = read-out: Pselectin, SELP (gene 6403); experiment: BSK_4H_Pselectin: BioMAP Diversity Plus: 4H Assay for Pselectin Biomarker Activity (AID 2283026); conditions: primary human endothelial cells (HUVEC); actives raise or lower the signal
Summary of the method: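 Bidirectional fits against DMSO gave the endpoint. Cells: primary human umbilical vein endothelium, chemical-treated for 24 h before ELISA detection of P-selectin.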

[14] = BSK_4H_SRB: Viability Assessment in the BioMAP Diversity Plus: 4H Assay (AID 2283027); conditions: primary human endothelial cells (HUVEC);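 further: cells exposed to compound for 24 h before staining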;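 on AC50: curves fitted both ways versus DMSO so AC50 may be loss or gain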
Summary of the method: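 Cytotoxicity readout: sulforhodamine B (0.1%) staining of total protein after 10% TCA fixation, measured at 560 nm in human umbilical vein endothelium at 24 h. DMSO set the baseline; fitting was bidirectional.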

[15] = BSK_BE3C_SRB: Viability Assessment in the BioMAP Diversity Plus: BE3C Assay (AID 2283028); conditions: primary human bronchial epithelial cells;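 on AC50: fitted both ways so AC50 may mark signal gain or loss versus DMSO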
Summary of the method: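 Primary human bronchial epithelium; chemical dosing, 24 h; 10% TCA fix, 0.1% SRB stain, A560; bidirectional fit vs DMSO baseline.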

[16] = read-out: Thrombomodulin, THBD (gene 7056); experiment: BSK_3C_Thrombomodulin: BioMAP Diversity Plus: 3C Assay for Thrombomodulin Biomarker Activity (AID 2283029); conditions: primary human endothelial cells (HUVEC); actives raise or lower the signal
Summary of the method: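 In a multiplexed primary-cell system, human umbilical vein endothelium received chemical and was assayed 24 h later for thrombomodulin by ELISA. Parallel cultures were SRB-stained (0.1% SRB after 10% TCA fixation, read at 560 nm) to flag cytotoxicity.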

[17] = read-out: Urokinase-type plasminogen activator receptor (uPAR), PLAUR (gene 5329); experiment: BSK_4H_uPAR: BioMAP Diversity Plus: 4H Assay for Urokinase-type plasminogen activator receptor (uPAR) Biomarker Activity (AID 2283030); conditions: primary human endothelial cells (HUVEC); actives raise or lower the signal
Summary of the method: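 HUVEC, 24 h post-dose; uPAR by ELISA; bidirectional fit vs DMSO baseline.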

[18] = target: Retinoic acid receptor RXR-alpha (Homo sapiens) (UniProt P19793); experiment: ATG_RXRa_TRANS: Attagene TRANS-FACTORIAL HepG2 Assay for human Retinoid X Receptor alpha (RXRa) (AID 2283012; active means hit-call score of the fitted dose curve at least 0.9, where 1 is the maximum)
Chain of Retinoic acid receptor RXR-alpha (Homo sapiens) (P19793 whole entry, looked up, the tested form may be a part): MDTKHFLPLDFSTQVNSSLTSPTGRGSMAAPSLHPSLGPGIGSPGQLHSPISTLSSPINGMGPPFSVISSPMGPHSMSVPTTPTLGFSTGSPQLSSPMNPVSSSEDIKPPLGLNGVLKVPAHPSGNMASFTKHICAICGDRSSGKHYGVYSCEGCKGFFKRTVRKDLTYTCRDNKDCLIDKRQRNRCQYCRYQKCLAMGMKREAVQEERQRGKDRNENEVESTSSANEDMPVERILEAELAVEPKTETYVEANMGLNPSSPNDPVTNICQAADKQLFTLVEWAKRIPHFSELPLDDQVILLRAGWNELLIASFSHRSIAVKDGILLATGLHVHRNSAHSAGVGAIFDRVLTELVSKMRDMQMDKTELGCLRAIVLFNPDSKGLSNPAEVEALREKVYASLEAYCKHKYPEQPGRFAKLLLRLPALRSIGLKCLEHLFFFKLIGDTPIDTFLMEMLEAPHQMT
Summary of the method: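 Chimeric NR-GAL4 trans-activation in HepG2, 24 h treatment; reporter transcripts quantified by fluorescence on capillary electrophoresis, analysed for upward change from DMSO.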

[19] = read-out: Matrix Metallopeptidase 1 (MMP1), MMP1 (gene 4312); experiment: BSK_BE3C_MMP1: BioMAP Diversity Plus: BE3C Assay for Matrix Metallopeptidase 1 (MMP1) Biomarker Activity (AID 2283024); conditions: primary human bronchial epithelial cells; actives raise or lower the signal
Summary of the method: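 In this multiplexed primary-cell system, human bronchial epithelium received chemicals for 24 h before an ELISA for MMP1. Values reflect bidirectional fits normalised to the DMSO baseline.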

Measured: AC50

Chain of E-selectin (Homo sapiens) (P16581 whole entry, looked up): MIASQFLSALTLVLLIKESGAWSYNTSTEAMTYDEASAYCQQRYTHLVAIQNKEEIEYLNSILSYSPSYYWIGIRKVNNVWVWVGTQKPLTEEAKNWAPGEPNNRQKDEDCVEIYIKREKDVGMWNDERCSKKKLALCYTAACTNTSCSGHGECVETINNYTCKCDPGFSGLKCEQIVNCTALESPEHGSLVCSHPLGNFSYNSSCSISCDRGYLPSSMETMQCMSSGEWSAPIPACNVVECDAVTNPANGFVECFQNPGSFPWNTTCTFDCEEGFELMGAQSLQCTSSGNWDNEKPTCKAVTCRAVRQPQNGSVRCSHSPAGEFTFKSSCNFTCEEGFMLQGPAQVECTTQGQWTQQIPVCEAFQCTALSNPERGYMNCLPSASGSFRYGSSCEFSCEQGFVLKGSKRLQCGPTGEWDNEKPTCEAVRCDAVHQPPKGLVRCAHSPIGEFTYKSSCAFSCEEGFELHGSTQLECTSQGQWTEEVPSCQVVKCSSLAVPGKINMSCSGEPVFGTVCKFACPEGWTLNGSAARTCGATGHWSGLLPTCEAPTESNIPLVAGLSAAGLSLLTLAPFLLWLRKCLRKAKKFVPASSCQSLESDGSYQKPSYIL

Cc1ccc(C(C)C)cc1
not listed: [18] | [19]
inactive: all other assays above

CCCCOC(=O)c1ccc(O)cc1
active: [2] 26.9 µM and 26.4 µM
inactive: [18] | [2] | [3] | [4] | [5] | [6] | [7] | [8] | [9] | [10] | [11] | [12] | [13] | [14] | [15] | [16] | [17]

OC12N=C(c3ccccc3)SC1Cc1cc(Cl)ccc12 (stereo not drawn)
active: [7] 33.8 µM | [11] 28.1 µM
not listed: [19]
inactive: all other assays above

CCCCCCCCCCCO
active: [1] 159 µM | [18] 179 µM | [2] 47.8 µM | [3] 32 µM | [7] 31 µM | [8] 28.6 µM | [10] 159 µM | [11] 31.3 µM
not listed: [9] | [19]
inactive: all other assays above

O=C(O)Cn1c(=O)n(Cc2ccc(Br)cc2F)c(=O)c2ccc(Cl)cc21
not listed: [2] | [9]
inactive: all other assays above

Cc1cc2c(cc1C(F)(F)F)N(C(=O)Nc1ccc(Oc3cccnc3C)nc1)CC2
active: [7] 18.4 µM | [8] 0.889 µM | [12] 36.6 µM | [13] 8.67 µM | [15] 15.8 µM | [16] 5.4 µM
not listed: [9] | [10] | [18]
inactive: all other assays above

O=C(OCCCCCCOC(=O)c1ccccc1)c1ccccc1
not listed: [18] | [19]
inactive: all other assays above

Cc1cn([C@H]2C[C@H](N=[N+]=[N-])[C@@H](CO)O2)c(=O)[nH]c1=O
not listed: [1] | [19]
inactive: all other assays above

O=C(O)Cc1cc(I)c(Oc2ccc(O)c(I)c2)c(I)c1
active: [4] 25.5 µM | [12] 14.5 µM | [17] 23.3 µM
not listed: [2] | [19]
inactive: all other assays above

CN1C(=O)CC[C@H]1c1cccnc1
not listed: [10] | [18] | [19]
inactive: all other assays above

CCCCCCCCCCCCO
active: [3] 31 µM | [4] 19.8 µM | [5] 31 µM | [6] 31.9 µM | [7] 31.3 µM | [8] 36 µM | [11] 31.2 µM | [12] 38.4 µM | [13] 34.2 µM | [14] 31.1 µM | [15] 31.9 µM | [17] 30.9 µM
inactive: [1] | [18] | [2] | [9] | [19] | [16]

CC(C)(O)c1ccc(CNC(=O)c2cccnc2Oc2ccc3nonc3c2)cc1
inactive: all assays above

O=C1c2ccccc2C(=O)N1CCc1noc(-c2ccc(CN3CCCCCC3)s2)n1
active: [7] 26.7 µM | [13] 17.8 µM | [17] 22.8 µM
not listed: [2] | [10] | [19]
inactive: all other assays above
